Test [1] concerns Zika virus NS2B-NS3 protease (linked construct). Put plainly: 384 well plate NINDS Rhodamine confirmatory qHTS for Zika virus inhibitors (AID 1347164). Note: nearly all actives have a fitted effect of over 65% in size. Note: potency is the fitted concentration of half-maximal effect. The conditions noted are these: rhodamine-110 peptide substrate fluorescence; series mostly up to 1 mM. The gist of the method: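 Fluorescence read at ex 485 nm/em 538 nm, 25 min after adding 10 microM Ac-LKRR-Rd substrate at room temperature in the dark; signal normalized to no-enzyme and no-inhibitor controls. Enzyme final 5, 30 or 60 nM; compounds, ~15 min preincubation.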
(In general: qHTS replaces the single test concentration by a dilution series.)

The nature of test [2]: Tertiary RLuc qRT-PCR qHTS assay for Zika virus inhibitors (AID 1347169). Note: nearly all actives have a fitted effect of over 55% in size. Note: potency is the fitted concentration of half-maximal effect. The conditions noted are these: infected Vero cells, reporter luminescence, 48-72 h; series mostly up to 5.25 µM. The gist of the method:
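Luminescence read-out: live-cell Renilla luciferase substrate applied to infected Vero cells, signal measured after 1-1.5 hrs. Cells had received compound before ZIKV-RLuc (Cambodian strain, MOI 1-2) infection and were incubated 48-72 hrs at 37 degrees C.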
On the technique in general: Quantitative PCR measures a nucleic acid by following its amplification.

Test [3] can be described thus: Vero cells viability qHTS for Zika virus inhibitors (AID 1347167). Note: potency is the fitted concentration of half-maximal effect. The conditions noted are these: cytotoxicity counter-screen (Zika); series mostly up to 45.9 µM. The gist of the method: (§1)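 Counter-screen for cytotoxicity of hits from NS2B-NS3 protease qHTS. Overnight-attached cells (2.5 x 10^5 cells/mL, DMEM/4% FBS) were dosed in titration, incubated 24 to 48 hours, then assayed by CellTiter Glo.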

A short description of test [4]: HepG2 cells viability qHTS for Zika virus inhibitors (AID 1347168). Note: potency is the fitted concentration of half-maximal effect. The conditions noted are these: Zika counter-screen; series mostly up to 45.9 µM. The gist of the method:
as §1

Test [5] in a line: OV-KATE Cancer Cell Toxicity qHTS against the NCATS CANVASS Library (AID 1347345). The conditions noted are these: OV-KATE cells viability, CellTiter-Glo luminescence, 72 h; series mostly up to 38.3 µM. In short, it runs like this: (§2)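 Viability read-out: CellTiter-Glo luminescence after 72 h compound exposure at 37 °C/5% CO2. Cells plated at 1000/well, 4 h pre-incubation; 11-point titration. Bortezomib served as control.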

The nature of test [6]: HPAF-II Cancer Cell Toxicity qHTS against the NCATS CANVASS Library (AID 1347346). Note: nearly all actives have a fitted effect of over 55% in size. The conditions noted are these: HPAF-II viability, CellTiter-Glo ATP luminescence, 72 h; series mostly up to 38.3 µM. In short, it runs like this:
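HPAF-II cells were seeded at 1000 cells/well, allowed to settle for 4 h at 37 degrees C, then exposed to compounds in an 11-point series for 72 h. Viability was read by CellTiter-Glo luminescence.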

Test [7] in a line: UWB1.289 Cancer Cell Toxicity qHTS against the NCATS CANVASS Library (AID 1347347). Note: nearly all actives have a fitted effect of over 60% in size. The conditions noted are these: UWB1.289 viability, CellTiter-Glo luminescence, 72 h; series mostly up to 38.3 µM. In short, it runs like this:
as §2

The nature of test [8]: OV-SAHO Cancer Cell Toxicity qHTS against the NCATS CANVASS Library (AID 1347348). Note: nearly all actives have a fitted effect of over 55% in size. The conditions noted are these: OV-SAHO viability, CellTiter-Glo luminescence, 72 h; series mostly up to 38.3 µM. The gist of the method:
as §2

A short description of test [9]: Panc-1005 Cancer Cell Toxicity qHTS against the NCATS CANVASS Library (AID 1347349). Note: nearly all actives have a fitted effect of over 60% in size. The conditions noted are these: Panc-1005 viability, CellTiter-Glo luminescence, 72 h; series mostly up to 38.3 µM. The gist of the method:
as §2

Test [10] is described as follows: SW1088 Cancer Cell Toxicity qHTS against the NCATS CANVASS Library (AID 1347350). Note: nearly all actives have a fitted effect of over 75% in size. The conditions noted are these: SW1088 viability, CellTiter-Glo luminescence, 72 h; at 38.3 µM (top of the series). In short, it runs like this: as §2
The nature of test [11]: U-118MG Cancer Cell Toxicity qHTS against the NCATS CANVASS Library (AID 1347351). The conditions noted are these: U-118MG viability, CellTiter-Glo luminescence, 72 h; series mostly up to 38.3 µM. In short, it runs like this:
as §2

The nature of test [12]: COV-362 Cancer Cell Toxicity qHTS against the NCATS CANVASS Library (AID 1347352). The conditions noted are these: COV-362 viability, CellTiter-Glo luminescence, 72 h; series mostly up to 38.3 µM. The gist of the method:
(§3)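 Cells were seeded at 1000 per well and allowed to settle 4 hours at 37 degrees C before pin transfer of compounds as an 11-point series. Viability was read by CellTiter-Glo luminescence after 72 hours' exposure.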

The nature of test [13]: A2780 Cisplatin Sensitive Ovarian Cancer Cell Toxicity qHTS against the NCATS CANVASS Library (AID 1347353). Note: nearly all actives have a fitted effect of over 60% in size. The conditions noted are these: A2780 ovarian cancer viability, ATPLite luminescence, 72 h; at 46.1 µM (top of the series). In short, it runs like this:
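A2780 cisplatin-sensitive cells (750 per well) were seeded, left 4 h at 37 °C, then pin-dosed in an 11-point series. After 72 h at 37 °C/5% CO2, viability was measured as ATPLite luminescence.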

Test [14] can be described thus: UWB1.289-WTBRCA1 Cancer Cell Toxicity qHTS against the NCATS CANVASS Library (AID 1347354). The conditions noted are these: UWB1.289-WTBRCA1 viability, CellTiter-Glo luminescence, 72 h; at 38.3 µM (top of the series). In short, it runs like this:
as §3

The nature of test [15]: HEK-293 Cancer Cell Toxicity qHTS against the NCATS CANVASS Library (AID 1347355). Note: nearly all actives have a fitted effect of over 65% in size. The conditions noted are these: HEK-293 viability, CellTiter-Glo luminescence, 72 h; at 46.1 µM (top of the series). The gist of the method:
as §3

Test [16] in a line: HPAF-II 24hr Apoptosis Induction qHTS against the NCATS CANVASS Library (AID 1347356). The conditions noted are these: HPAF-II caspase-3/7 Caspase-Glo luminescence; series mostly up to 46.1 µM. The gist of the method: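 HPAF-II cells (500/well) in DMEM + 10% FBS were treated with an 11-point compound series for 24 hours at 37 degrees C. Caspase-3/7 activity was then read by Caspase-Glo DEVD luminescence after 15 min.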

Test [17] can be described thus: HEK293 18hr Apoptosis Induction qHTS against the NCATS CANVASS Library (AID 1347357). The conditions noted are these: HEK293 caspase-3/7 Caspase-Glo luminescence; series mostly up to 46.1 µM. The gist of the method:
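Caspase-3/7 luminescence (DEVD substrate, Caspase-Glo) after 18 h compound exposure of HEK293 cells, 500 cells/well; 11-point series; doxorubicin titration as control.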

Test [18] is described as follows: HPAF-II 12hr Apoptosis Induction qHTS against the NCATS CANVASS Library (AID 1347358). The conditions noted are these: HPAF-II caspase-3/7 Caspase-Glo luminescence; series mostly up to 46.1 µM. In short, it runs like this: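 HPAF-II cells (500/well, DMEM + 10% FBS) were exposed to compounds for 12 hours at 37 degrees C. Caspase-3/7 activity was then read by Caspase-Glo 3/7 luminescence after 15 min at room temperature.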

Test [19] is described as follows: HEK293 24hr Apoptosis Induction qHTS against the NCATS CANVASS Library (AID 1347359). The conditions noted are these: HEK293 caspase-3/7 activation, Caspase-Glo luminescence; series mostly up to 46.1 µM. The gist of the method: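 HEK293 cells (500/well, DMEM + 10% FBS) were exposed to compounds in an 11-point series for 24 hours at 37 degrees C, then caspase-3/7 activity was read by Caspase-Glo DEVD luciferase luminescence after 15 min.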

Test [20] is described as follows: HPAF-II 18hr Apoptosis Induction qHTS against the NCATS CANVASS Library (AID 1347360). The conditions noted are these: HPAF-II caspase-3/7 luminescence; series mostly up to 46.1 µM. In short, it runs like this: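 Caspase-Glo 3/7 luminescence (DEVD substrate) after 15 min RT; HPAF-II, 500 cells/well, 18 h compound exposure at 37 degrees C, qHTS series; doxorubicin control 0.1nM - 4uM.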

Values joined by “and” are separate entries in the source; they are usually repeats but may differ in a detail not shown here. Equal values may be shown once. Results filed as inconclusive are left out. Active and inactive are the calls of the source. Calls come from the whole dose curve; as a rule, active = well fitted curve in the direction sought with a large enough effect; inconclusive = small, poorly fitted or top-dose-only effect, or another doubt; inactive = no such curve, though single readings can be large; an effect the other way counts as inactive or inconclusive. Numbered stars: 1 amine (or outer) side, 2 acyl side, 3 side chain; on linkers, the order of the positions; unused ones are H or OH. Bridge positions count the residues as written; N and C are the ends. Square brackets hold non-standard residues; d marks the D form. Peptide text beside a SMILES is read from it. I, II: the chains in the order shown. Actinocin(9to1) = Cc1c2oc3c(C)ccc(C(=O)[*:1])c3nc-2c(C(=O)[*:2])c(N)c1=O; NMeV = CN[C@H](C(=O)O)C(C)C; Sar = CNCC(=O)O

Regarding `Oc1c(Cl)cc(Cl)cc1Sc1cc(Cl)cc(Cl)c1O`, in test [1], the Potency is 200 µM (active). Besides, the Potency entry in test [2] is “inactive”.

Turning to `CC(C)C[C@H]1C(=O)N2CCC[C@H]2[C@]2(O)O[C@](NC(=O)[C@@H]3C=C4c5cccc6[nH]c(Br)c(c56)C[C@H]4N(C)C3)(C(C)C)C(=O)N12`, the Potency entry in test [3] and in test [4] was “inactive” each time.

In the case of `O=C(Nc1ccc(Oc2ccc(Cl)cc2)c(Cl)c1)c1cc(I)cc(I)c1O`, the values for the Potency in [1] and in test [2] were 20 µM (active) and 26200 nM (active), respectively. Further, the Potency entry in test [4] is “inactive”.

As for `CN1CCC[C@@H]1c1cccnc1`, the outcome in test [5], in test [6], in [7], in test [8], in test [9] and in test [10] was inactive. In addition, the outcome in test [11], in [12], in [13], in test [14], in test [15] and in [16] was inactive. Besides, the molecule was called inactive in test [17], in [18], in test [19] and in [20].

In the case of `Nc1ccn([C@@H]2O[C@H](CO)[C@@H](O)C2(F)F)c(=O)n1`, the Potency entry in test [3] and in test [4] was “inactive” throughout. Moreover, the Potency in test [2] was 30.2 nM (active).

Consider `CCCCC(CC)CN=C(N)NC(N)=NCCCCCCN=C(N)NC(N)=NCC(CC)CCCC` (stereo not drawn), for which the Potency in [1] is 39.8 µM (active); in test [3] it was 29.4 µM (active); in test [4], 13.1 µM (active); in [2], 3700 nM (active).

`CC(C)(C)CC(C)(C)c1ccc(OCCOCC[N+](C)(C)Cc2ccccc2)cc1`: the Potency entry in test [3] and in test [4] was “inactive” in each case. In test [2], the Potency is 33 µM (active) and 13.1 µM (active) and 10.4 µM (active).

Regarding `COc1c(C)c2c(c(O)c1C/C=C(\C)CCC(=O)O)C(=O)OC2`, the Potency entry in test [1], in [3] and in test [4] was “inactive” throughout. In addition, the Potency in test [2] is 739 nM (active).

Take `Nc1nc2ncc(CNc3ccc(C(=O)N[C@@H](CCC(=O)O)C(=O)O)cc3)nc2c(=O)[nH]1`: the Potency result in [3], in test [4] and in test [2] was “inactive” each time.

On to `Cc1c2oc3c(C)ccc(C(=O)N[C@@H]4C(=O)N[C@H](C(C)C)C(=O)N5CCC[C@H]5C(=O)N(C)CC(=O)N(C)[C@@H](C(C)C)C(=O)O[C@@H]4C)c3nc-2c(C(=O)N[C@@H]2C(=O)N[C@H](C(C)C)C(=O)N3CCC[C@H]3C(=O)N(C)CC(=O)N(C)[C@@H](C(C)C)C(=O)O[C@@H]2C)c(N)c1=O` (I: T[dV]P[Sar][NMeV] / II: T[dV]P[Sar][NMeV]; ester I:1-I:C, II:1-II:C; linker I:N-II:N via Actinocin(9to1)), for which the Potency result in [3] and in test [4] was “inactive” each time. For the same molecule, the Potency in [2] was 165 nM (active).

Source of the values: PubChem BioAssay (NCATS).
